Measurements taken from PubChem BioAssay (NCI).
This is part of a sample that, as a whole, favours compounds with a hit. Of some 79,000 tested, about 15% had one in any assay. A number with no mark means an inactive call. Active and inactive are the calls of the source. Cut-off read from the data, not from the text of the source: active = growth inhibition above about 70%; inactive = the rest.

Assay: NCI Yeast Anticancer Drug Screen. Data for the wt2 strain (AID 169);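 note: 0% = growth of vehicle-treated yeast cultures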
Conditions: S. cerevisiae wt2 strain growth inhibition; at 11.0 µM; stronger effect = higher value
How it was run: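 Against vehicle-treated controls, the growth of yeast exposed to each compound was compared, and the inhibition was recorded.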

Structure (SMILES)	growth inhibition [%]
CN(C)CCNC(=O)c1cccc2nc3c(ccc4ccccc43)nc12	-2
O=S(=O)(CCC[C@H]1[C@@H](CCOCc2ccccc2)C2CCCN1O2)c1ccccc1 (some centres not stated)	-3
CCC(C)/C(C)=N/NC(N)=O (configuration not stated)	3
Nc1c([N+](=O)[O-])cc2c3c(cccc13)CC2	18
CC1=Cc2ccc(C)cc2C(=O)C1=O	4
C=Cc1c(C)c(O)cc2c1-c1ccc(O)c(C)c1CC2	37
NCC(O)CSCc1ccc(Cl)cc1 (configuration not stated)	-4
C[n+]1c(-c2ccc(NC(=O)c3ccc(C(=O)Nc4ccc(-c5cn6ccccc6[n+]5C)cc4)cc3)cc2)cn2ccccc21	18
CNC(=O)OCc1c(COC(=O)NC)c(C)n(-c2ccc(Cl)c(Cl)c2)c1C	-58
[O-]c1c2cc(-[n+]3c(-c4ccccc4)cc(-c4ccccc4)cc3-c3ccccc3)cc1COCCOCCOCCOCCOC2	-2
C[Si](C)(C)Cc1ccccc1C(=O)O	-1

Same assay, conditions: S. cerevisiae wt2 strain growth inhibition; at 33.0 µM; stronger effect = higher value

Structure (SMILES)	growth inhibition
COc1ccc(/C=C2\CCc3ccccc3C2=O)cc1OC	53%
O=Cc1ccccc1B(O)O	100% (active)
CC(=O)CC[N+](C)(C)C	-31%
O=C(O)[C@H]1[C@@H](C2CCCCC2)O[C@@H](C2CCCCC2)O[C@H]1C(F)(F)F	-4%
CN(NC(=O)/C(=C/C=C/c1ccccc1)NC(=O)c1ccccc1)C1=C(Cl)C(=O)[N+](c2ccccc2)=CC1	42%
CCCCOc1ccc(Nc2c3ccccc3nc3ccccc23)cc1	98% (active)
N#C/C(=C1C=C/C(=N\O)C(Cl)=C\1)c1ccccc1	-9%
COc1ccc(C(=O)OCCc2ccccc2)cc1	-12%
Cc1c2ccncc2c(C)c2c1oc1ccccc12	94% (active)
CCCC#CCOC(=O)c1cc([N+](=O)[O-])cc([N+](=O)[O-])c1	99% (active)
Nc1nc(Nc2ccccc2)nc(Nc2ccccc2)n1	66%
COc1ccc(/C=C2\S/C(=N/Nc3nc(-c4ccccc4)cs3)NC2=O)cc1OC	95% (active)
CC(O)CN1C(=O)c2cccc3cc([N+](=O)[O-])cc(c23)C1=O (configuration not stated)	-12%
Cn1c(COc2ccc(/C=N/NC(=O)CCC(=O)N/N=C/c3ccc(OCc4c[n+]5ccccc5n4C)cc3)cc2)c[n+]2ccccc12	12%
COC1=C(N=[N+]=[N-])C(=O)c2ncccc2C1=O	92% (active)
CCN(CC)c1ccc(N=Nc2cc(S(=O)(=O)O)ccc2O)c(O)c1	-64%
O=C1C(C(O)(C(F)(F)F)C(F)(F)F)CCC1C(O)(C(F)(F)F)C(F)(F)F (configuration not stated)	23%
CN(C)CCNC(=O)c1cccc2nc3c(ccc4ccccc43)nc12	13%
O=S(=O)(CCC[C@H]1[C@@H](CCOCc2ccccc2)C2CCCN1O2)c1ccccc1 (some centres not stated)	2%
CCC(C)/C(C)=N/NC(N)=O (configuration not stated)	4%
Nc1c([N+](=O)[O-])cc2c3c(cccc13)CC2	25%
CC1=Cc2ccc(C)cc2C(=O)C1=O	-1%
C=Cc1c(C)c(O)cc2c1-c1ccc(O)c(C)c1CC2	46%
NCC(O)CSCc1ccc(Cl)cc1 (configuration not stated)	1%
C[n+]1c(-c2ccc(NC(=O)c3ccc(C(=O)Nc4ccc(-c5cn6ccccc6[n+]5C)cc4)cc3)cc2)cn2ccccc21	84% (active)
CNC(=O)OCc1c(COC(=O)NC)c(C)n(-c2ccc(Cl)c(Cl)c2)c1C	91% (active)
[O-]c1c2cc(-[n+]3c(-c4ccccc4)cc(-c4ccccc4)cc3-c3ccccc3)cc1COCCOCCOCCOCCOC2	18%
C[Si](C)(C)Cc1ccccc1C(=O)O	52%

Same assay, conditions: S. cerevisiae wt2 strain growth inhibition; at 100.0 µM; stronger effect = higher value

Structure (SMILES)	growth inhibition
COc1ccc(/C=C2\CCc3ccccc3C2=O)cc1OC	91% (active)
O=Cc1ccccc1B(O)O	99% (active)
CC(=O)CC[N+](C)(C)C	-30%
O=C(O)[C@H]1[C@@H](C2CCCCC2)O[C@@H](C2CCCCC2)O[C@H]1C(F)(F)F	-1%
CN(NC(=O)/C(=C/C=C/c1ccccc1)NC(=O)c1ccccc1)C1=C(Cl)C(=O)[N+](c2ccccc2)=CC1	43%
CCCCOc1ccc(Nc2c3ccccc3nc3ccccc23)cc1	78% (active)
N#C/C(=C1C=C/C(=N\O)C(Cl)=C\1)c1ccccc1	-1%
COc1ccc(C(=O)OCCc2ccccc2)cc1	-8%
Cc1c2ccncc2c(C)c2c1oc1ccccc12	98% (active)
CCCC#CCOC(=O)c1cc([N+](=O)[O-])cc([N+](=O)[O-])c1	99% (active)
Nc1nc(Nc2ccccc2)nc(Nc2ccccc2)n1	96% (active)
COc1ccc(/C=C2\S/C(=N/Nc3nc(-c4ccccc4)cs3)NC2=O)cc1OC	96% (active)
CC(O)CN1C(=O)c2cccc3cc([N+](=O)[O-])cc(c23)C1=O (configuration not stated)	2%
Cn1c(COc2ccc(/C=N/NC(=O)CCC(=O)N/N=C/c3ccc(OCc4c[n+]5ccccc5n4C)cc3)cc2)c[n+]2ccccc12	99% (active)
COC1=C(N=[N+]=[N-])C(=O)c2ncccc2C1=O	95% (active)
CCN(CC)c1ccc(N=Nc2cc(S(=O)(=O)O)ccc2O)c(O)c1	-38%
O=C1C(C(O)(C(F)(F)F)C(F)(F)F)CCC1C(O)(C(F)(F)F)C(F)(F)F (configuration not stated)	39%
CN(C)CCNC(=O)c1cccc2nc3c(ccc4ccccc43)nc12	92% (active)
O=S(=O)(CCC[C@H]1[C@@H](CCOCc2ccccc2)C2CCCN1O2)c1ccccc1 (some centres not stated)	26%
CCC(C)/C(C)=N/NC(N)=O (configuration not stated)	2%
Nc1c([N+](=O)[O-])cc2c3c(cccc13)CC2	55%
CC1=Cc2ccc(C)cc2C(=O)C1=O	98% (active)
C=Cc1c(C)c(O)cc2c1-c1ccc(O)c(C)c1CC2	88% (active)
NCC(O)CSCc1ccc(Cl)cc1 (configuration not stated)	-8%
C[n+]1c(-c2ccc(NC(=O)c3ccc(C(=O)Nc4ccc(-c5cn6ccccc6[n+]5C)cc4)cc3)cc2)cn2ccccc21	94% (active)
CNC(=O)OCc1c(COC(=O)NC)c(C)n(-c2ccc(Cl)c(Cl)c2)c1C	97% (active)
[O-]c1c2cc(-[n+]3c(-c4ccccc4)cc(-c4ccccc4)cc3-c3ccccc3)cc1COCCOCCOCCOCCOC2	82% (active)
C[Si](C)(C)Cc1ccccc1C(=O)O	99% (active)
